This is part of a sample that, as a whole, favours compounds with a hit. Of some 83,000 tested, about 20% had one in any assay.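 Treatment: one concentration, 48 hours, 96-well format. Scoring: percent growth, with anything below 10 considered active.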 The source made the active and inactive calls.
Experiments:
Experiment in all cases: NCI-60 one-dose screen, 48 h (100 = growth as untreated, 0 = no growth, -100 = all killed)
Settings in all cases: 10 µM unless noted
HCT-15 colon = system: HCT-15 colon
HT29 colon = system: HT29 colon
SNB-75 CNS = system: SNB-75 CNS
SNB-19 CNS = system: SNB-19 CNS
U251 CNS = system: U251 CNS
PC-3 prostate = system: PC-3 prostate
SK-MEL-5 melanoma = system: SK-MEL-5 melanoma
LOX IMVI melanoma = system: LOX IMVI melanoma
SK-MEL-2 melanoma = system: SK-MEL-2 melanoma
EKVX NSCLC = system: EKVX NSCLC
SN12C renal = system: SN12C renal
UO-31 renal = system: UO-31 renal
TK-10 renal = system: TK-10 renal
ACHN renal = system: ACHN renal
CAKI-1 renal = system: CAKI-1 renal
A498 renal = system: A498 renal
CCRF-CEM leukemia = system: CCRF-CEM leukemia
MOLT-4 leukemia = system: MOLT-4 leukemia
SK-MEL-28 melanoma = system: SK-MEL-28 melanoma

Measured: growth

COc1ccccc1CNc1nc(N)nc2[nH]c3ccc(O)cc3c12
inactive: HCT-15 colon 41% | HT29 colon 18.9% | SNB-75 CNS 35.8% | SNB-19 CNS 59% | U251 CNS 37.4% | PC-3 prostate 65.5% | SK-MEL-5 melanoma 38.3% | LOX IMVI melanoma 43.2% | SK-MEL-2 melanoma 15.8% | EKVX NSCLC 90.4% | SN12C renal 55.3% | UO-31 renal 59.6% | TK-10 renal 68.6% | ACHN renal 68.5% | CAKI-1 renal 80.5% | A498 renal 28% | CCRF-CEM leukemia 44%

COc1cccc(-c2nn(-c3ccccc3)cc2-c2ccnc(NCCCNS(=O)(=O)c3ccc(C(F)(F)F)cc3)c2)c1
active: HT29 colon -6.28% | SK-MEL-5 melanoma -54.2% | MOLT-4 leukemia -0.667%
inactive: HCT-15 colon 22.3% | SNB-75 CNS 47.4% | SNB-19 CNS 38% | U251 CNS 27.1% | PC-3 prostate 12.9% | LOX IMVI melanoma 36% | SK-MEL-2 melanoma 19.3% | EKVX NSCLC 46.5% | SN12C renal 23% | UO-31 renal 11.3% | TK-10 renal 42.1% | ACHN renal 22.4% | CAKI-1 renal 27.2% | A498 renal 20.3% | CCRF-CEM leukemia 16.8%

Cc1cc(N(CCCNc2ccnc3cc(Cl)ccc23)Cc2ccco2)nc(N2CCOCC2)n1
inactive: HCT-15 colon 54.9% | HT29 colon 34.9% | SNB-75 CNS 73.5% | SNB-19 CNS 78.1% | U251 CNS 84% | PC-3 prostate 62.2% | SK-MEL-5 melanoma 54.5% | LOX IMVI melanoma 66% | SK-MEL-28 melanoma 77.6% | SK-MEL-2 melanoma 93.2% | EKVX NSCLC 67.6% | SN12C renal 67.4% | UO-31 renal 46.8% | TK-10 renal 110% | ACHN renal 95.3% | A498 renal 59.1% | CCRF-CEM leukemia 69.2% | MOLT-4 leukemia 63.7%

CCCCCCCC(=O)SCC/C=C/[C@@H]1CC(=O)NCc2cccc(n2)CN(Cc2ccc(Cl)cc2)CC(=O)N[C@@H](C(C)C)C(=O)O1
inactive: HCT-15 colon 20.7% | SNB-75 CNS 18.6% | SNB-19 CNS 15.3% | EKVX NSCLC 32.5% | SN12C renal 21.6%
active: HT29 colon -2.23% | U251 CNS -48.2% | PC-3 prostate 9.67% | SK-MEL-5 melanoma -84.6% | LOX IMVI melanoma -61.5% | SK-MEL-2 melanoma 1.04% | UO-31 renal -5.27% | TK-10 renal -6.26% | ACHN renal -15.5% | CAKI-1 renal -7.97% | A498 renal -54% | CCRF-CEM leukemia 7.54%

N#CCCCCCn1c2ccccc2c2c3c(c4c5ccccc5n(CCCCCC#N)c4c21)C(=O)N(O)C3=O
active: CAKI-1 renal 0.852%
inactive: HCT-15 colon 97.3% | HT29 colon 68% | SNB-75 CNS 100% | SNB-19 CNS 66.7% | U251 CNS 83.8% | PC-3 prostate 68.5% | SK-MEL-5 melanoma 74.2% | LOX IMVI melanoma 24% | SK-MEL-2 melanoma 85% | EKVX NSCLC 95% | SN12C renal 79.8% | UO-31 renal 58.2% | TK-10 renal 95.3% | ACHN renal 83.8% | A498 renal 107% | CCRF-CEM leukemia 74.5% | MOLT-4 leukemia 73.8%

COc1ccc(C2c3ccccc3NC(=O)N2C2CCN(C)CC2)c(OC)c1 (stereo not given)
inactive: HCT-15 colon 95.6% | HT29 colon 100% | SNB-75 CNS 72.7% | SNB-19 CNS 93% | U251 CNS 100% | PC-3 prostate 94.4% | SK-MEL-5 melanoma 84.7% | LOX IMVI melanoma 103% | SK-MEL-2 melanoma 108% | EKVX NSCLC 87% | SN12C renal 95.6% | UO-31 renal 89.7% | TK-10 renal 98.1% | ACHN renal 103% | CAKI-1 renal 102% | A498 renal 102% | CCRF-CEM leukemia 106% | MOLT-4 leukemia 99.5%

Fc1ccc2c(c1)c(-c1nc(-c3c[nH]c4ncccc34)cs1)cn2CCCN1CCCCC1
inactive: SNB-75 CNS 64% | SNB-19 CNS 60.1% | U251 CNS 24.9% | PC-3 prostate 47.9% | LOX IMVI melanoma 44% | SK-MEL-2 melanoma 106% | EKVX NSCLC 66% | SN12C renal 63.1% | UO-31 renal 44.4% | TK-10 renal 107% | ACHN renal 71.7% | A498 renal 77.8% | MOLT-4 leukemia 12.9%
active: HCT-15 colon -8.44% | HT29 colon -38.4% | SK-MEL-5 melanoma -52% | SK-MEL-28 melanoma -68.3% | CCRF-CEM leukemia 8.52%

COc1ccc2[nH]c(-c3ccc(Cl)cc3)cc(=O)c2c1
inactive: HCT-15 colon 96.4% | HT29 colon 96.3% | SNB-75 CNS 93.4% | SNB-19 CNS 96% | U251 CNS 96.7% | PC-3 prostate 88% | SK-MEL-5 melanoma 95.6% | LOX IMVI melanoma 100% | SK-MEL-28 melanoma 104% | SK-MEL-2 melanoma 96.3% | EKVX NSCLC 95.2% | SN12C renal 93.6% | UO-31 renal 94.4% | TK-10 renal 93.4% | ACHN renal 103% | A498 renal 93.2% | CCRF-CEM leukemia 36.3% | MOLT-4 leukemia 99.2%

c1ccc(CN2C(c3ccccc3)=Nc3ccccc3C2c2c[nH]c3ccccc23)cc1 (stereo not given)
inactive: HCT-15 colon 35.6% | HT29 colon 15.1% | SNB-75 CNS 59.2% | SNB-19 CNS 49.1% | U251 CNS 35.7% | PC-3 prostate 29.8% | SK-MEL-5 melanoma 42.4% | LOX IMVI melanoma 15.4% | SK-MEL-2 melanoma 69% | EKVX NSCLC 37.3% | SN12C renal 36.4% | UO-31 renal 24.5% | TK-10 renal 45.8% | ACHN renal 51.4% | CAKI-1 renal 35.9% | A498 renal 63.6% | CCRF-CEM leukemia 32.4%

Nc1c(C(=O)Nc2cccc3ccccc23)sc2nc3c(cc12)CCCC3
active: HT29 colon 2.73% | A498 renal 0.0449%
inactive: HCT-15 colon 26.8% | SNB-75 CNS 37.9% | SNB-19 CNS 39.2% | U251 CNS 25.4% | PC-3 prostate 39.9% | SK-MEL-5 melanoma 28.2% | LOX IMVI melanoma 38.6% | SK-MEL-2 melanoma 51.5% | EKVX NSCLC 66.4% | SN12C renal 34.3% | UO-31 renal 42% | TK-10 renal 60.6% | ACHN renal 44.7% | CAKI-1 renal 44.9% | CCRF-CEM leukemia 16.6% | MOLT-4 leukemia 20.7%

COC(=O)[C@]12CC[C@@H](C)[C@H](C)[C@@H]1C1=CC[C@@H]3[C@@]4(C)C[C@@H](O)OC[C@](C)(C=O)C4C(=O)C[C@@]3(C)[C@]1(C)CC2 (stereo not given in full)
active: HCT-15 colon 5.82% | HT29 colon -59.3% | U251 CNS 0.219% | PC-3 prostate 5.85% | SK-MEL-5 melanoma -91.3% | LOX IMVI melanoma -34.2% | SK-MEL-2 melanoma -22.4% | UO-31 renal 7.68% | TK-10 renal 9.25% | ACHN renal 7.86% | CAKI-1 renal 7.25% | A498 renal -0.985% | CCRF-CEM leukemia -7.54% | MOLT-4 leukemia -9.93%
inactive: SNB-75 CNS 13.3% | SNB-19 CNS 27.1% | EKVX NSCLC 21% | SN12C renal 11.4%

CC[C@]12C=CCN3CC[C@@]4(c5cc([C@H]6CCC(=O)N6)c(OC)cc5N(C)[C@H]4[C@@](O)(C(=O)OC)[C@@H]1OC(C)=O)[C@@H]32
inactive: HCT-15 colon 104% [2.5 µM] | HT29 colon 103% [2.5 µM] | SNB-75 CNS 81.6% [2.5 µM] | SNB-19 CNS 105% [2.5 µM] | U251 CNS 98.3% [2.5 µM] | PC-3 prostate 95.5% [2.5 µM] | SK-MEL-5 melanoma 99.8% [2.5 µM] | LOX IMVI melanoma 108% [2.5 µM] | SK-MEL-2 melanoma 98.4% [2.5 µM] | EKVX NSCLC 111% [2.5 µM] | SN12C renal 96.9% [2.5 µM] | UO-31 renal 86.3% [2.5 µM] | TK-10 renal 106% [2.5 µM] | ACHN renal 90% [2.5 µM] | CAKI-1 renal 94.4% [2.5 µM] | A498 renal 116% [2.5 µM] | CCRF-CEM leukemia 99.6% [2.5 µM] | MOLT-4 leukemia 102% [2.5 µM]

O=S(=O)(NCCNc1cc(-c2cn(-c3ccccc3)nc2-c2cccc(O)c2)ccn1)c1ccccc1
inactive: HCT-15 colon 17.9% | HT29 colon 24.1% | SNB-75 CNS 78.4% | SNB-19 CNS 72.4% | U251 CNS 43.3% | PC-3 prostate 30.1% | SK-MEL-5 melanoma 34% | LOX IMVI melanoma 54.7% | SK-MEL-2 melanoma 66.3% | EKVX NSCLC 73.1% | SN12C renal 63.4% | UO-31 renal 37.4% | TK-10 renal 67.1% | ACHN renal 57.8% | CAKI-1 renal 60.8% | A498 renal 70.5% | CCRF-CEM leukemia 27.6% | MOLT-4 leukemia 25.1%

COC(=O)[C@]12CC[C@@H](C)[C@H](C)[C@@H]1C1=CC[C@@H]3[C@@]4(C)C(c5ncon5)=C[C@@](C)(CO)C4=CC[C@@]3(C)[C@]1(C)CC2
inactive: SNB-75 CNS 55.5% | CAKI-1 renal 20.6%
active: HCT-15 colon -64.9% | HT29 colon -68.2% | SNB-19 CNS 6.01% | U251 CNS -59.5% | PC-3 prostate -12.7% | SK-MEL-5 melanoma -71.6% | LOX IMVI melanoma -93.7% | SK-MEL-2 melanoma -51% | EKVX NSCLC -76.5% | SN12C renal -14.4% | UO-31 renal -93.5% | TK-10 renal 1.76% | ACHN renal -89.4% | A498 renal -36.4% | CCRF-CEM leukemia -52.5% | MOLT-4 leukemia -42.8%

COc1cccc(-c2nn(-c3ccccc3)cc2-c2ccnc(NCCNS(=O)(=O)c3ccc(C(F)(F)F)cc3)c2)c1
inactive: HCT-15 colon 11.9% | SNB-75 CNS 46.8% | SNB-19 CNS 21.8% | U251 CNS 15.4% | EKVX NSCLC 29.4% | UO-31 renal 11.7% | TK-10 renal 27.3% | CAKI-1 renal 16.8%
active: HT29 colon -14.6% | PC-3 prostate 5.74% | SK-MEL-5 melanoma -94.7% | LOX IMVI melanoma 4.44% | SK-MEL-2 melanoma -11.3% | SN12C renal -36.1% | ACHN renal 8.66% | A498 renal 4.35% | CCRF-CEM leukemia 8.23% | MOLT-4 leukemia -16.7%

CCN(CC)C(=O)CCCCCn1c2ccccc2c2c3c(c4c5ccccc5[nH]c4c21)C(=O)N(O)C3=O
active: HT29 colon -43.7% | LOX IMVI melanoma -59% | UO-31 renal -50.7% | ACHN renal -64.8% | CAKI-1 renal -59% | MOLT-4 leukemia -0.333%
inactive: HCT-15 colon 45.9% | SNB-75 CNS 74.4% | SNB-19 CNS 47.2% | U251 CNS 10.5% | PC-3 prostate 30% | SK-MEL-5 melanoma 25.9% | SK-MEL-2 melanoma 61.4% | EKVX NSCLC 64.1% | SN12C renal 33.2% | TK-10 renal 68.3% | A498 renal 69.1% | CCRF-CEM leukemia 21.3%

Reference: PubChem BioAssay (NCI)
